{"source": "PubChem BioAssay (NCATS)", "test_in_all_cases": "Cytotoxic Profiling of Annotated Libraries Using Quantitative High-Throughput Screening (AID 1296008); also: nearly all actives have a fitted effect of over 60% in size", "conditions_in_all_cases": "Five cell lines viability, CellTiter-Glo ATP luminescence, 48-72 h; max response: stronger effect = lower value", "key": {"CRL-7250": {"tested_on": "CRL-7250", "how_it_was_run": "(§1)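 Compounds were pin-transferred onto cells and incubated 48 or 72 hr at 37 degree Celsius, 95% humidity. CellTiter-Glo was added, plates sat 10 min at room temperature, then ATP-coupled luminescence was imaged as the viability read-out.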"}, "HEK293": {"tested_on": "HEK293", "how_it_was_run": "as §1"}, "HaCat": {"tested_on": "HaCat", "how_it_was_run": "as §1"}, "KB-3-1": {"tested_on": "KB-3-1", "how_it_was_run": "as §1"}}, "note": "Records with an inconclusive call do not appear. The source made the active and inactive calls. Calls follow the shape of the dose curve; as a rule, active = well fitted inhibition curve with a large enough effect; inconclusive = small, poorly fitted or top-dose-only effect; inactive = flat fitted curve, though single readings scatter. % is scaled to controls: 0 for no effect and ±100 for the full control effect; potency is read from the fitted curve at half-maximal effect."}
{"smiles": "Cc1cc2c(F)c(Oc3ncnn4cc(OCC(C)O)c(C)c34)ccc2[nH]1", "note": "(stereo unspecified)", "values": [{"measurement": "max response", "setting": "CRL-7250", "result": "-24.6% (inactive)"}, {"measurement": "Potency", "setting": "HEK293", "result": "5.8 µM (active)"}, {"measurement": "max response", "setting": "HaCat", "result": "-0.656% (inactive)"}, {"measurement": "max response", "setting": "KB-3-1", "result": "-12.6% (inactive)"}]}
{"smiles": "O=C(c1ccc2nccnc2c1)N1CCCCC1", "values": [{"measurement": "max response", "setting": "CRL-7250", "result": "-4.12% (inactive)"}, {"measurement": "max response", "setting": "HEK293", "result": "-81.1% (inactive)"}, {"measurement": "max response", "setting": "HaCat", "result": "-44.6% (inactive)"}, {"measurement": "outcome", "setting": "KB-3-1", "result": "inactive"}]}
{"smiles": "Nc1ccc(/C=C/C(=O)NCc2cc3cc(-c4ccc(C(=O)N5CCC(F)(F)CC5)cc4)cc(-c4ccc(F)cc4)c3o2)cn1", "values": [{"measurement": "Potency", "setting": "CRL-7250", "result": "3.66 µM (active)"}, {"measurement": "Potency", "setting": "HEK293", "result": "0.58 µM (active)"}, {"measurement": "Potency", "setting": "HaCat", "result": "5.17 µM (active)"}, {"measurement": "Potency", "setting": "KB-3-1", "result": "0.92 µM (active)"}]}
{"smiles": "Cn1c2ccc(F)cc2c2c(C(=O)N3CCCC3)cn(-c3ccccc3)c(=O)c21", "values": [{"measurement": "outcome", "setting": "CRL-7250", "result": "inactive"}, {"measurement": "max response", "setting": "HEK293", "result": "-22.1% (inactive)"}, {"measurement": "max response", "setting": "HaCat", "result": "-0.557% (inactive)"}, {"measurement": "outcome", "setting": "KB-3-1", "result": "inactive"}]}
{"smiles": "CCC(=O)O[C@H]1C(C)(C)[C@H]([C@@H](O)C(=O)OC)[C@]2(C)C(=O)[C@@]1(O)[C@H]1O[C@]13C1CC(=O)O[C@@H](c4ccoc4)[C@]1(C)CCC32", "note": "(stereo partly specified)", "values": [{"measurement": "max response", "setting": "CRL-7250", "result": "0.287% (inactive)"}, {"measurement": "max response", "setting": "HEK293", "result": "-1.59% (inactive)"}, {"measurement": "max response", "setting": "HaCat", "result": "-11.6% (inactive)"}, {"measurement": "max response", "setting": "KB-3-1", "result": "-4.09% (inactive)"}]}
{"smiles": "CC1(C)C2CC=C(COC3OC(COC4OCC(O)(CO)C4O)C(O)C(O)C3O)C1C2", "note": "(stereo unspecified)", "values": [{"measurement": "outcome", "setting": "CRL-7250", "result": "inactive"}, {"measurement": "max response", "setting": "HEK293", "result": "-3.04% (inactive)"}, {"measurement": "max response", "setting": "HaCat", "result": "3.64% (inactive)"}, {"measurement": "max response", "setting": "KB-3-1", "result": "4.52% (inactive)"}]}
{"smiles": "CC[C@H]1OC(=O)[C@H](C)[C@@H](O[C@H]2C[C@@](C)(OC)[C@@H](O)[C@H](C)O2)[C@H](C)[C@@H](O[C@@H]2O[C@H](C)C[C@H](N(C)C)[C@H]2O)[C@](C)(O)C[C@@H](C)C(=O)[C@H](C)[C@H]2OC(=O)O[C@@]21C", "values": [{"measurement": "max response", "setting": "CRL-7250", "result": "0.0016% (inactive)"}, {"measurement": "max response", "setting": "HEK293", "result": "-4.98% (inactive)"}, {"measurement": "max response", "setting": "HaCat", "result": "-4.77% (inactive)"}, {"measurement": "max response", "setting": "KB-3-1", "result": "7.84% (inactive)"}]}
{"smiles": "COc1cc(N2CCOCC2)ccc1Nc1ncc(Cl)c(Nc2ccccc2NS(C)(=O)=O)n1", "values": [{"measurement": "max response", "setting": "CRL-7250", "result": "-96.5% (inactive)"}, {"measurement": "Potency", "setting": "HEK293", "result": "1.84 µM (active)"}, {"measurement": "Potency", "setting": "HaCat", "result": "4.61 µM (active)"}, {"measurement": "Potency", "setting": "KB-3-1", "result": "2.31 µM (active)"}]}
{"smiles": "C=CC1(C)C=C2CCC3C(C)(C)C(O[C@@H]4O[C@@H](CO)[C@H](O)[C@H]4O)CCC3(C)C2CC1O[C@@H]1O[C@H](C)[C@H](O)[C@H](O)[C@H]1O", "note": "(stereo partly specified)", "values": [{"measurement": "max response", "setting": "CRL-7250", "result": "-0.496% (inactive)"}, {"measurement": "max response", "setting": "HEK293", "result": "-0.0102% (inactive)"}, {"measurement": "max response", "setting": "HaCat", "result": "4.85% (inactive)"}, {"measurement": "max response", "setting": "KB-3-1", "result": "-11.1% (inactive)"}]}
{"smiles": "CN(C)C(=O)NC1CCC(CCN2CCN(c3cccc(Cl)c3Cl)CC2)CC1", "note": "(stereo unspecified)", "values": [{"measurement": "max response", "setting": "CRL-7250", "result": "1.18% (inactive)"}, {"measurement": "max response", "setting": "HEK293", "result": "-2.35% (inactive)"}, {"measurement": "outcome", "setting": "HaCat", "result": "inactive"}, {"measurement": "max response", "setting": "KB-3-1", "result": "-7.32% (inactive)"}]}
{"smiles": "CN1C2CCC1CC(OC(=O)[C@H](CO)c1ccccc1)C2", "note": "(stereo partly specified)", "values": [{"measurement": "max response", "setting": "CRL-7250", "result": "0.824% (inactive)"}, {"measurement": "max response", "setting": "HEK293", "result": "-10.6% (inactive)"}, {"measurement": "outcome", "setting": "HaCat", "result": "inactive"}, {"measurement": "max response", "setting": "KB-3-1", "result": "-9.98% (inactive)"}]}
{"smiles": "C[C@@H]1O[C@@H](O[C@H]2[C@H](O[C@H]3[C@H](O)[C@@H](C(=O)O)O[C@@H](O[C@H]4CC[C@@]5(C)C(CC[C@]6(C)C5CC[C@]57OC[C@@]8(CCC(C)(C)CC85)[C@H](O)C[C@]76C)C4(C)C)[C@@H]3O[C@@H]3O[C@H](CO)[C@@H](O[C@@H]4OC[C@@H](O)[C@H](O)[C@H]4O)[C@H](O)[C@H]3O)O[C@H](CO)[C@H](O)[C@@H]2O)[C@H](O)[C@H](O)[C@H]1O", "note": "(stereo partly specified)", "values": [{"measurement": "max response", "setting": "CRL-7250", "result": "-4.31% (inactive)"}, {"measurement": "max response", "setting": "HEK293", "result": "-0.169% (inactive)"}, {"measurement": "max response", "setting": "HaCat", "result": "1.4% (inactive)"}, {"measurement": "outcome", "setting": "KB-3-1", "result": "inactive"}]}
{"smiles": "COc1ccc([C@H]2CNC(=O)C2)cc1OC1CCCC1", "values": [{"measurement": "max response", "setting": "CRL-7250", "result": "-5.24% (inactive)"}, {"measurement": "max response", "setting": "HEK293", "result": "-1.53% (inactive)"}, {"measurement": "max response", "setting": "HaCat", "result": "-27.2% (inactive)"}, {"measurement": "max response", "setting": "KB-3-1", "result": "-2.59% (inactive)"}]}
{"smiles": "COc1c2c(c(C)c3c1C(=O)OC3)OC1(C)CC(O)C34OC(OC)(CC(OC(C)=O)C3(C)C1C2)OC4(C)C", "note": "(stereo unspecified)", "values": [{"measurement": "outcome", "setting": "CRL-7250", "result": "inactive"}, {"measurement": "max response", "setting": "HEK293", "result": "-22.1% (inactive)"}, {"measurement": "outcome", "setting": "HaCat", "result": "inactive"}, {"measurement": "max response", "setting": "KB-3-1", "result": "1.81% (inactive)"}]}
{"smiles": "CC/C=C\\CCO[C@@H]1O[C@H](CO)[C@@H](O)[C@H](O)[C@H]1O", "values": [{"measurement": "max response", "setting": "CRL-7250", "result": "-3.17% (inactive)"}, {"measurement": "max response", "setting": "HEK293", "result": "0.0515% (inactive)"}, {"measurement": "max response", "setting": "HaCat", "result": "-6.57% (inactive)"}, {"measurement": "max response", "setting": "KB-3-1", "result": "3.45% (inactive)"}]}
{"smiles": "C/C=C/C=C/C(O)=C1\\C(O)=C(C)C(=O)[C@@]2(C)OC(=O)[C@@](C)(NC(=O)/C=C/C(=O)O)[C@@H]12", "values": [{"measurement": "max response", "setting": "CRL-7250", "result": "-29.7% (inactive)"}, {"measurement": "max response", "setting": "HEK293", "result": "-6.48% (inactive)"}, {"measurement": "max response", "setting": "HaCat", "result": "-17.6% (inactive)"}, {"measurement": "max response", "setting": "KB-3-1", "result": "-1.41% (inactive)"}]}
{"smiles": "COc1ccc(-c2nc(-c3ccc(-c4cccc(Cl)c4)o3)[nH]c2-c2ccc(OC)cc2)cc1", "values": [{"measurement": "outcome", "setting": "CRL-7250", "result": "inactive"}, {"measurement": "Potency", "setting": "HEK293", "result": "20.6 µM (active)"}, {"measurement": "max response", "setting": "HaCat", "result": "-26.5% (inactive)"}, {"measurement": "max response", "setting": "KB-3-1", "result": "-16.3% (inactive)"}]}
{"smiles": "CCNC(=O)C1OC(n2cnc3c(N)nc(NCCc4ccc(CCC(=O)O)cc4)nc32)C(O)C1O", "note": "(stereo unspecified)", "values": [{"measurement": "max response", "setting": "CRL-7250", "result": "-14.2% (inactive)"}, {"measurement": "max response", "setting": "HEK293", "result": "0.517% (inactive)"}, {"measurement": "max response", "setting": "KB-3-1", "result": "-5.77% (inactive)"}]}
